HPGD block: qHTS Assay for Inhibitors of HPGD (15-Hydroxyprostaglandin Dehydrogenase) | 4.3% of 150,000 active | purified HPGD, NADH fluorescence kinetic, PGE2 substrate | Potency, µM, for the others: at the highest dose activity change, negative = inhibition, actives largely listed as inhibitors; active = well fitted inhibition curve with a large enough effect, not every such curve was filed as active; inconclusive = small, poorly fitted or top-dose-only effect, or another doubt; inactive = no such curve, though single readings can be large or run the other way; also: potency is read from the fitted curve at half-maximal effect
Target sequence (P15428 whole entry, looked up): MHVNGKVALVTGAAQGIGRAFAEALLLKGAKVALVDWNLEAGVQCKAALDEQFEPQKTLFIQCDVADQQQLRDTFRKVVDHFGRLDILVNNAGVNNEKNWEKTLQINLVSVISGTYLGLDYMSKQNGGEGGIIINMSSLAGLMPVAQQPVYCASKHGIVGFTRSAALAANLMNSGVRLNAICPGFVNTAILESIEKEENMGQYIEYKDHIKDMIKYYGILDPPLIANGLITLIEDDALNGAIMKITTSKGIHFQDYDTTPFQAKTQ
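20 nM HPGD preincubated 15 min at room temperature with compound in 50 mM Tris-HCl pH 8, 0.01% Tween 20. Started with 1 mM NAD+ and 30 uM prostaglandin E2; NADH fluorescence (360/450 nm) read 5 times over 30-s intervals, last minus first.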
IMPase Li cell: qHTS Assay for Identifying the Cell-Membrane Permeable IMPase Inhibitors: Potentiation with Lithium | CHO-M1 cells, IP1 TR-FRET (IP-One), carbachol + lithium | Potency, µM (series often up to 59.4 µM), for inactives: top-dose activity, negative = IMPase inhibition, most hits filed as inhibitors | 0.35% of 210,000 active | AID 1457, 2008;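 also: IP1 builds up when IMPase is blocked and the TR-FRET signal falls; potency is read from the fitted curve at half-maximal effect; plate controls were basal vehicle for no effect and high inhibitor control for full effect; nearly all actives have a fitted effect of over 50% in size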
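Readout is a homogeneous TR-FRET IP1 immunoassay (Ex 320, Em 665 and 620), where raised cytosolic IP1 lowers signal. Cells were CHO-M1 treated 30 min at 37C with test compounds plus a little lithium; AC50 values came from Hill-equation fitting.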
NPSR antag: qHTS Assay for Antagonists of the Neuropeptide S Receptor: cAMP Signal Transduction | Q6W5P4 | CHO-NPSR cells, cAMP TR-FRET, antagonist mode | Potency, µM (series often up to 38.3 µM), inactives show top-dose activity change, negative = inhibition, usual class: inhibitors | 1% of 220,000 active; also: potency is read from the fitted curve at half-maximal effect; nearly all actives have a fitted effect of over 50% in size
Target sequence (Q6W5P4 whole entry, looked up): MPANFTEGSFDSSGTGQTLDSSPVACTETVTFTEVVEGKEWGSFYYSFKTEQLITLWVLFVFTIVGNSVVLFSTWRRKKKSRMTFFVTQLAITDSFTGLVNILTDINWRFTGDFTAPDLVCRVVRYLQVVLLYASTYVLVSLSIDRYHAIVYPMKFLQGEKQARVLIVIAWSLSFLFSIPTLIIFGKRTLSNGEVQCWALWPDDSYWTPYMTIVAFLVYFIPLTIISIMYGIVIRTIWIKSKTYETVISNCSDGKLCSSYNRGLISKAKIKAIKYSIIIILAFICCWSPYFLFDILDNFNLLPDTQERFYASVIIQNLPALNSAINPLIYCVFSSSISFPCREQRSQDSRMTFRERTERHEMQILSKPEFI
12-hLO inh: qHTS Assay for Inhibitors of 12-hLO (12-human lipoxygenase) | Polyunsaturated fatty acid lipoxygenase ALOX12 (Homo sapiens), P18054 | purified 12-hLO, xylenol orange hydroperoxide absorbance | Potency, µM (top dose mostly 57.1 µM), for the others: top-dose activity change, negative = inhibition, actives largely listed as inhibitors | 0.12% of 150,000 active | AID 1452, 2008; also: potency is read from the fitted curve at half-maximal effect; nearly all actives have a fitted effect of over 55% in size
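Purified human 12hLO (150 nM final) was preincubated with compounds for 15 min at room temperature in 25 mM Hepes pH 7.0, 0.01% Triton X-100, then reacted with 40 uM arachidonic acid for 30 min. Hydroperoxide was detected with ferrous iron/xylenol orange.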
ALDH1A1 block: qHTS Assay for Inhibitors of Aldehyde Dehydrogenase 1 (ALDH1A1); Aldehyde dehydrogenase 1A1 (Homo sapiens), P00352; Purified ALDH1A1, NADH fluorescence, propionaldehyde substrate; Potency, µM (highest dose often 75.3 µM), inactives show at the top dose activity, negative = inhibition, most hits filed as inhibitors; 7.3% of 220,000 active; AID 1030, 2008; active = well fitted inhibition curve with a large enough effect, not every such curve was filed as active; inconclusive = small, poorly fitted or top-dose-only effect, or another doubt; inactive = no such curve, though single readings can be large or run the other way;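 also: potency is read from the fitted curve at half-maximal effect; plate controls were no enzyme wells and a reference inhibitor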
IMPase cell inh: qHTS Assay for Identifying the Cell-Membrane Permeable IMPase Inhibitors; Inositol monophosphatase 1 (Rattus norvegicus), P97697; CHO-M1 cells, IP1 accumulation, HTRF TR-FRET ratio; inhibition (IP1 accumulation), % at 46.1 µM; 120,000 tested, under 10 active; AID 901, 2007; active = well fitted curve in the direction sought with a large enough effect in the signal ratio, not every such curve was filed as active; inconclusive = small, poorly fitted or top-dose-only effect, or a change in a side signal; inactive = no such curve, though single readings can be large or run the other way; the % refers to the signal ratio;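 also: cells stimulated with carbachol in lithium chloride buffer; plate controls were DMSO basal wells for no effect and reference inhibitor wells for full effect; higher means more IMPase inhibition seen as more IP1 and lower FRET ratio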
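Elevated IP1 in lysates lowers TR-FRET signal (665/620 ratio and 620 channel reported). Cells were CHO-M1, given carbachol (50 uM as added) plus 50mM LiCl, pH 7.4, 30 min, 37C; compounds titrated up to 46 uM; AC50 by Hill equation.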
Starred values were filed as active, the others as inactive; ? = inconclusive; · = no result given; ! = a repeat was not active; [ ] = dose if it differs, or a comment. Rows were chosen to be rich in hits. Some 8.9% of all compounds tested hit in one or more screens of this group. Unless noted, calls follow the shape of the dose curve; as a rule, active = well fitted curve in the direction sought with a large enough effect; inconclusive = small, poorly fitted or top-dose-only effect, or another doubt; inactive = no such curve, though single readings can be large; an effect the other way counts as inactive or inconclusive. Unless noted, % is scaled to controls: 0 for no effect and ±100 for the full control effect.

SMILES	HPGD block	IMPase Li cell	NPSR antag	12-hLO inh	ALDH1A1 block	IMPase cell inh
O=c1cc(-c2ccccc2)nc2nc(CCc3ccccc3)[nH]n12	-8.8%	14.0%[38.3 µM]	-12.6%[46.1 µM]	-1.8%	-3.3%	4.5
O=C(N/N=C/c1coc2ccccc2c1=O)c1cn(-c2ccccc2)nc1-c1ccccc1	-15.1%	-8.3%	-9.7%	0.6%	3.16µM*	-4.6
COc1ccccc1/C=C/C=N/N1CCN(Cc2ccccc2)CC1	-12.0%	0.0%	7.2%	1.3%	?	·
Cc1ccc(-n2c(-c3cccc(C)c3)n[nH]c2=S)cc1	22.4µM*	-17.6%[38.3 µM]	-1.7%[46.1 µM]	-18.7%	2.0%	-11.1
O=c1cc(-c2ccc(O)cc2)oc2cc(O)cc(O)c12	31.6µM*!	28.0%	25.1µM*	-3.1%	1.78µM*!	?
CC(C)c1ccc(S(=O)(=O)Nc2ccc3oc4c(c3c2)C(=O)CC(C)(C)C4)cc1	·	·	·	·	·	-3.1
COC(=O)c1ccc(Cn2nc(C)c(Cl)c2C)o1	-16.3%	12.3%[38.3 µM]	8.7%[46.1 µM]	0.4%	28.2µM*	9.2
CCc1cc2c(=O)c(-c3ccc(F)cc3)c(C)oc2cc1OCC(=O)O	·	-0.8%	20.3%	·	35.5µM*	·
O=c1c(Cl)c(Cl)cnn1Cc1nnc(-c2ccccc2Br)o1	·	-8.4%	-49.8%	·	3.55µM*	·
CC(C)c1ccc(N2C(=O)CC(Sc3ncn[nH]3)C2=O)cc1 (configuration not stated)	15.8µM*	21.7%[38.3 µM]	-8.3%[46.1 µM]	3.4%	0.126µM*	1.8
CCn1c2ccccc2c2cc(/C=N/O)ccc21	·	-6.8%	9.3%	·	-1.0%	·
CC(C)c1ccc(C(=O)CSc2ncn[nH]2)cc1	31.6µM*	-5.0%[38.3 µM]	-8.0%[46.1 µM]	-18.8%	?	3.3
O=C1/C(=C/c2ccco2)CCc2ccccc21	-7.1%	7.3%	-30.7%	-8.6%	28.2µM*	·
CCOC(=O)N1CCC(NC(=O)C2CCN(S(=O)(=O)N3CCCC3)CC2)CC1	-12.5%	-14.9%[38.3 µM]	1.7%[46.1 µM]	2.8%	?	-1.3
O=C1CC[C@@]23/C=C/C(=O)NCCCCNCCCNC(=O)/C=C/c4ccc(c2c4)OC3C1 (some centres not stated)	-9.2%	5.0%	·	2.3%	4.1%	·
COc1ccccc1CNC(=O)c1ccc2nc3[nH]c4ccccc4c3nc2c1	-10.1%	19.9%	-9.9%	-1.9%	7.0%	7.4
COCc1cc(C)nc(Nc2ccccc2C)c1C#N	-21.3%	-6.0%[38.3 µM]	-10.8%[46.1 µM]	4.5%	-4.4%	-0.5
C/C=C/c1ccc(OCCCn2cncn2)c(OC)c1	-10.6%	20.4%[38.3 µM]	-5.0%[46.1 µM]	-8.9%	-7.0%	-12.5
C[C@@H](C(=O)Nc1nc(-c2ccccn2)cs1)N1C(=O)C2CCCCC2C1=O (some centres not stated)	25.1µM*	2.7%[38.3 µM]	-6.4%[46.1 µM]	-14.6%	12.6µM*	-3.9
CC(Cl)C(=O)NNc1cccc(Cl)n1 (configuration not stated)	-13.2%	12.8%[38.3 µM]	-3.2%[46.1 µM]	-4.1%	20µM*	-4.1
Cc1cc(/C=C2\SC(=S)N(Cc3ccco3)C2=O)c(C)n1-c1cccnc1	-15.4%	5.4%[38.3 µM]	?	0.3%	0.282µM*	8.8
CC(=O)N(C(C)=O)n1c(/C=C/c2ccc([N+](=O)[O-])cc2)nc2ccccc2c1=O	·	11.5%	-43.4%	·	-7.1%	·
Cc1ccc(S(=O)(=O)N[C@H]2COC(=O)[C@@H](C)COC(=O)[C@H](C)NC(=O)C/C=C\[C@H]2C)cc1	·	·	·	·	-8.2%[13.5 µM]	·
CCC(Oc1ccccc1)C(=O)Nc1ccsc1C(=O)OC (configuration not stated)	?	11.4%	-29.1%	-7.0%	14.1µM*	·
N#Cc1c(-c2ccccc2)c(C#N)c2nc3ccccc3n2c1N	-13.3%	-15.9%	?	-1.5%	?	·
SMILES	HPGD block	IMPase Li cell	NPSR antag	12-hLO inh	ALDH1A1 block	IMPase cell inh
Cc1ccccc1Cn1c(C)cc(C)c(C#N)c1=O	·	0.3%	11.4%	·	?	·
O=C(c1ccc(S(=O)(=O)c2ccccc2Cl)c([N+](=O)[O-])c1)N1CCCCCC1	25.1µM*	9.4%	9.4%	-6.0%	?	10.2
CN(C)C(=O)C1OC(C)(C)OC1C(=O)N(C)C (configuration not stated)	0.3%	17.7%[38.3 µM]	-0.4%[46.1 µM]	1.6%	9.0%	-5.4
S=C(c1ccc(-c2ccc(Cl)cc2Cl)o1)N1CCCC1	·	·	36.9%	·	3.98µM*	·
N#C/C(=C/c1ccc(N2CCCCCC2)o1)c1cccc(F)c1	25.1µM*	107.8%[38.3 µM]	6.31µM*	?	2µM*	16.8
CC(C)Sc1oc(-c2ccco2)nc1S(=O)(=O)c1ccc(F)cc1	-23.8%	17.4%	?	-13.8%	20µM*	18.7
Cc1ccccc1C(=O)NC(CC(C)C)C(=O)OCc1cc(=O)n2cc(Br)ccc2n1 (configuration not stated)	-20.1%	-18.2%	1.7%	3.6%	-15.5%	-2.7
CCOc1ccc2cc(C(=O)c3ccccc3)c(=O)oc2c1	-16.6%	25.1µM*	-13.3%	1.5%	?	·
CCc1cc(C(=O)NNC(=S)Nc2cc(C)ccc2C)cs1	-14.5%	-3.3%	-25.9%	-11.4%	?	-8.9
O=C(NC1CCCc2ccccc21)C1CCN(S(=O)(=O)c2cccc3nonc23)CC1 (configuration not stated)	-2.0%	-5.4%[38.3 µM]	-11.4%[46.1 µM]	4.8%	31.6µM*	6.7
N#CC1=C2SCN(c3ccccc3)CN2C(=O)CC1c1cccs1 (configuration not stated)	7.08µM*	28.2µM*	-16.0%[46.1 µM]	?	3.16µM*	-13.8
Nc1c(C(=O)NCc2ccco2)nnn1-c1ccccc1	-13.7%	-19.8%[38.3 µM]	-3.0%[46.1 µM]	0.4%	6.4%	-1.4
Oc1ccc(-c2n[nH]c(=S)n2-c2ccc3c(c2)OCCO3)c(O)c1	14.1µM*	-6.8%	11.4%	-8.1%	?	·
O=C(O)c1ccc(N2C(=O)C3C4c5ccccc5C(Br)(c5ccccc54)C3C2=O)cc1 (configuration not stated)	·	12.3%	24.3%	·	5.5%	·
COc1ccccc1C1/C(=C(/O)c2ccccc2)C(=O)C(=O)N1CCO (configuration not stated)	-19.6%	4.7%[38.3 µM]	-6.1%[46.1 µM]	3.3%	-1.8%	-3.1
CCOc1ccccc1N(CC(=O)NCCSc1ccccc1)S(=O)(=O)c1ccccc1	·	·	·	·	·	4.9
Oc1ccc(Br)cc1-c1cc(-c2ccc(Cl)cc2)n[nH]1	?	35.1%[38.3 µM]	?	-1.4%	7.5%	10.3
Cc1ccc(S(=O)(=O)Oc2ccc(/C=N/NC(=O)c3cccnc3)cc2)cc1	·	20.1%	-15.3%	·	12.6µM*	·
